Assay results reported in PubChem BioAssay AID720597 (Broad Institute, 2013).
Entries with a potency or affinity are not part of this list. The source made the active and inactive calls.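 The calls were made as follows: active = fitted half-maximal dose no more than twice the top valid tested dose, for compounds that lower signal; inconclusive = fit invalid, or curve flat with activity between -70 and -30; inactive = potency past limit, curve flat within ±30, or signal increasing.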

Target: NAD-dependent protein deacylase sirtuin-5, mitochondrial (Homo sapiens) (UniProt Q9NXA8)
Experiment: SIRT5 deacylase inhibitors, dose response, biochemical, fluorescence imaging, cherry-pick, set 6 (AID 720597);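 also: lower AMC signal can also come from blocking the trypsin step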

NAD-dependent protein deacylase sirtuin-5, mitochondrial (Homo sapiens), sequence (Q9NXA8 whole entry, looked up): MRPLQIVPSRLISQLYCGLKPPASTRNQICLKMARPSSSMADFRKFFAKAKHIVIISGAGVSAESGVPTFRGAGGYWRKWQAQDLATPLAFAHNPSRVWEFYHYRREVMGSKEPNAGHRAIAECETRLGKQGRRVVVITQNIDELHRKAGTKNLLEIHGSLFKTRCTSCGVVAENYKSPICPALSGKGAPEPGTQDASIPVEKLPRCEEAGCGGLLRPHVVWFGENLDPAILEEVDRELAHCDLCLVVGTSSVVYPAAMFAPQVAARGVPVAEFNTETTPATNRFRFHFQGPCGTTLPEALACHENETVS

Row | SMILES | outcome
1 | CCOc1ccc(C)cc1S(=O)(=O)n1ccnc1C | inactive
2 | C[C@@H]1CN([C@@H](C)CO)C(=O)c2cc(-c3cccc(F)c3)cnc2O[C@H]1CN(C)C | inactive
3 | C[C@@H]1CN([C@H](C)CO)C(=O)c2cc(NC(=O)CCC(F)(F)F)ccc2O[C@H]1CN(C)Cc1ccc(Oc2ccccc2)cc1 | inactive
4 | C[C@@H]1CCCCO[C@H](CN(C)S(=O)(=O)c2ccc(Cl)cc2)[C@H](C)CN([C@H](C)CO)C(=O)c2cc(NS(=O)(=O)c3ccc(F)cc3)ccc2O1 | inactive
5 | CN(C)C(=O)c1cccc(-c2ccc([C@@H]3[C@@H](CO)N4CCCCN(S(C)(=O)=O)C[C@H]34)cc2)c1 | inactive
6 | COc1ccc(NC(=O)N(C)C[C@H]2OCCCC[C@@H](C)Oc3ccc(NC(=O)Cc4ccccc4)cc3C(=O)N([C@H](C)CO)C[C@@H]2C)cc1 | inactive
7 | O=S(=O)(c1ccc(F)cc1)N1CCCCN2[C@H](CO)[C@@H](c3ccc(-c4ccccc4F)cc3)[C@H]2C1 | inactive
8 | C[C@H]1CN([C@@H](C)CO)S(=O)(=O)c2ccc(C#CC(C)(C)O)cc2O[C@H]1CN(C)Cc1ccc(-c2ccccc2)cc1 | inactive
9 | CN(C)C(=O)c1cccc(-c2ccc(C3[C@@H]4CN(C(=O)c5ccccn5)C[C@H]3N4)cc2)c1 (some centres undefined) | inactive
10 | COc1cccc(S(=O)(=O)N(C)C[C@H]2Oc3cc(C4=CCCCC4)ccc3S(=O)(=O)N([C@H](C)CO)C[C@@H]2C)c1 | inactive
11 | O=S(=O)(c1ccc(F)cc1)N1CCCCN2[C@H](CO)[C@H](c3ccc(-c4ccccc4F)cc3)[C@@H]2C1 | inactive
12 | Cc1ccc(S(=O)(=O)N[C@@H]2C=C[C@H](CC(=O)N3CCN(c4ccccc4)CC3)O[C@@H]2CO)cc1 | inactive
13 | Cc1noc(C)c1S(=O)(=O)Nc1ccc2c(c1)C(=O)N([C@@H](C)CO)C[C@H](C)[C@@H](CN(C)Cc1ccc(C(F)(F)F)cc1)OCCCC[C@@H](C)O2 | inactive
14 | Cc1cccc(-c2noc(CN(C(=O)c3ccc(Br)o3)C(C)C)n2)c1 | inactive
15 | CNC[C@@H]1Oc2ccc(NC(=O)Nc3ccc(F)cc3)cc2CC(=O)N([C@@H](C)CO)C[C@H]1C | inactive
16 | C[C@@H]1CN([C@H](C)CO)C(=O)c2cc(NS(=O)(=O)c3ccc(Cl)cc3)ccc2O[C@@H](C)CCCCO[C@H]1CN(C)C(=O)Nc1ccc(C(F)(F)F)cc1 | inactive
17 | C[C@H]1CN([C@@H](C)CO)S(=O)(=O)c2ccc(C#Cc3ccc(F)cc3)cc2O[C@@H]1CN(C)S(=O)(=O)c1ccc(F)cc1 | inactive
18 | CCCC(=O)Nc1ccc2c(c1)OC[C@H](C)N(Cc1ccccc1)C[C@@H](C)[C@H](OC)CN(C)C2=O | inactive
19 | C[C@@H]1CN([C@H](C)CO)C(=O)c2cccc(NC(=O)C3CCCCC3)c2O[C@@H]1CN(C)CC1CC1 | inactive
20 | CCCC#Cc1ccc([C@@H]2[C@@H](CO)N3CCCCN(S(=O)(=O)Cc4ccccc4)C[C@H]23)cc1 | inactive
21 | COc1ccc(NC(=O)N(C)C[C@H]2Oc3cc(C#CCC(C)C)ccc3S(=O)(=O)N([C@H](C)CO)C[C@@H]2C)cc1 | inactive
22 | COc1ccc(S(=O)(=O)N(C)C[C@H]2Oc3ccc(NC(=O)NC4CCCCC4)cc3C(=O)N([C@H](C)CO)C[C@@H]2C)cc1 | inactive

Row | SMILES | outcome
23 | COc1ccc(S(=O)(=O)Nc2ccc3c(c2)C(=O)N([C@H](C)CO)C[C@H](C)[C@H](CN(C)Cc2ccc(C(F)(F)F)cc2)OCCCC[C@H](C)O3)cc1 | inactive
24 | C[C@@H]1CCCCO[C@@H](CN(C)CC2CCCCC2)[C@@H](C)CN([C@@H](C)CO)C(=O)c2cc(NS(=O)(=O)c3ccc(F)cc3)ccc2O1 | inactive
25 | C[C@H](CO)N1C[C@H](C)[C@@H](CN(C)S(=O)(=O)c2ccccc2F)Oc2cc(C#Cc3cccc(F)c3)ccc2S1(=O)=O | inactive
26 | C[C@H]1CN([C@@H](C)CO)C(=O)c2ccccc2-c2ccccc2CO[C@H]1CN(C)Cc1ccccc1C(F)(F)F | inactive
27 | COc1cccc(S(=O)(=O)N(C)C[C@H]2Oc3cc(C4=CCCCC4)ccc3S(=O)(=O)N([C@@H](C)CO)C[C@@H]2C)c1 | inactive
28 | COc1ccc(NC(=O)Nc2ccc3c(c2)C(=O)N([C@H](C)CO)C[C@H](C)[C@@H](CN(C)S(=O)(=O)c2cccs2)OCCCC[C@@H](C)O3)cc1 | inactive
29 | O=C1CNC[C@H]2[C@@H](c3ccc(C4=CCCC4)cc3)[C@H](CO)N12 | inactive
30 | C[C@@H]1CN([C@H](C)CO)S(=O)(=O)c2ccc(/C=C/c3ccccc3)cc2O[C@@H]1CN(C)C(=O)NC1CCCC1 | inactive
31 | COc1ccc(-c2cnc3c(c2)C(=O)N([C@@H](C)CO)C[C@H](C)[C@@H](CN(C)Cc2ccc(C(=O)O)cc2)O3)cc1 | inactive
32 | O=C(CSc1nnc(-c2ccco2)n1-c1ccccc1)Nc1ccc(F)cc1 | inactive
33 | C/C=C/c1ccc([C@H]2[C@@H](CO)N(CC3CCCCC3)[C@@H]2CNC(C)C)cc1 | inactive
34 | COCC(=O)N1C[C@@H]2[C@H](c3ccccc31)[C@H](CO)N2Cc1cc(F)ccc1F | inactive
35 | Cc1noc(C)c1S(=O)(=O)Nc1ccc2c(c1)C(=O)N([C@H](C)CO)C[C@H](C)[C@@H](CN(C)Cc1ccc(C(F)(F)F)cc1)OCCCC[C@H](C)O2 | inactive
36 | Cc1ccc(S(=O)(=O)N(C)C[C@H]2OCCCC[C@H](C)Oc3ccc(NS(=O)(=O)c4ccccc4)cc3C(=O)N([C@@H](C)CO)C[C@H]2C)cc1 | inactive
37 | COc1ccc(S(=O)(=O)N(C)C[C@@H]2Oc3ncc(C#CCN(C)C)cc3C(=O)N([C@H](C)CO)C[C@@H]2C)cc1 | inactive
38 | Cc1ccc(-c2ccc3c(c2)O[C@H](CN(C)Cc2cccnc2)[C@H](C)CN([C@H](C)CO)S3(=O)=O)cc1 | inactive
39 | Cc1noc(C)c1NC(=O)Nc1cccc2c1O[C@H](CN(C)Cc1ccc(Oc3ccccc3)cc1)[C@@H](C)CN([C@H](C)CO)C2=O | inactive
40 | O=C(NC1CCCC1)N[C@@H]1CC[C@H](CC(=O)N2CCOCC2)O[C@H]1CO | inactive
41 | Cc1ccc(S(=O)(=O)N(C)C[C@H]2OCCCC[C@@H](C)Oc3ccc(NS(=O)(=O)c4ccccc4)cc3C(=O)N([C@H](C)CO)C[C@H]2C)cc1 | inactive
42 | C[C@H](CO)N1C[C@H](C)[C@@H](CN(C)C(=O)Nc2ccc(C(F)(F)F)cc2)OCCCC[C@H](C)Oc2ccc(NS(=O)(=O)c3ccc(Cl)cc3)cc2C1=O | inactive
43 | C[C@H]1CN([C@@H](C)CO)C(=O)CCCn2nncc2CO[C@@H]1CN(C)C(=O)CCCN(C)C | inactive
44 | C[C@@H]1CN([C@@H](C)CO)S(=O)(=O)c2ccc(C3=CCCCC3)cc2O[C@H]1CN(C)S(=O)(=O)c1ccc(F)cc1 | inactive
